From PubChem BioAssay (EPA / NIEHS)
The source made the active and inactive calls. The calls were made as follows: active = hit-call score of the fitted dose curve at least 0.9, where 1 is the maximum; inactive = score below 0.9.

read-out: Cytochrome P450 4A22 (Homo sapiens) (UniProt Q5TCH4); assay: LTEA_HepaRG_CYP4A22: Life Technologies and Expression Analysis (LTEA) Assay for Cytochrome P450 4A22 (CYP4A22) using HepaRG (AID 2283495); settings: mRNA level, 48 h; actives raise or lower the signal
Method: LTEA_HepaRG is a cell based, multiplexed-readout assay that uses HepaRG, a human liver cell line, with measurements taken at 48 hours after chemical dosing on a 96-well plate.LTEA_HepaRG_CYP4A22 is one of 102 assay component(s) measured in the LTEA HepaRG cell culture assay. It is a marker of NR mediated metabolism.Data from the assay component LTEA_HepaRG_CYP4A22 was analyzed into 1 endpoint. This assay endpoint, LTEA_HepaRG_CYP4A22, was analyzed with bidirectional fitting relative to DMSO as the negative control and baseline of activity. Using a type of inducible reporter, measures of mRNA induction for gain or loss-of-signal activity can be used to understand regulation of transcription factor activity. To generalize the intended target to other relatable targets, this assay endpoint is annotated to the cyp intended target family, where the subfamily is xenobiotic metabolism.
A total of 1060 chemcials from the ToxCast library were tested in eight-point concentration-response experiments. Cell culture and cytotoxicity assays were conducted at Thermo Fisher Scientific's Custom Services facility (Madison, WI). A single lot of human HepaRG cells (Thermo Fisher Scientific, Frederick, MD) was used for the cell culture experiments. 96-well format collagen type I coated plates of human HepaRG cells were prepared using established methods. Briefly, cryopreserved HepaRG cells were thawed, plated at a density of approximately 100,000 cells/well in HepaRG Thaw, Plate, and General Purpose media (HPRG770, Thermo Fisher Scientific), and incubated for 48 hours. 0.5% DMSO was selected as vehicle control to balance the requisite need of DMSO in HepaRG cultures to maintain differentiation (for example, baseline metabolism, proportions of hepatocytes vs. cholangiocytes), while enabling further hepatic receptor pathway activation (for example, PXR and CAR) in response to chemical exposure. 48 hours after plating, the culture medium was replaced with HepaRG Serum-Free Incudtion Media. Cells were exposed to each test chemical in duplicate and maintained in CO2 incubators for another 48 hours. Chemical plates were thawed to room temperature and 200x concentrations of treatment groups were prepared. 8-point conentration-reponse curves were made with the highest exposure at 100 uM, followed by half-log dilutions, all in 0.5% DMSO. Each test plate contained variouse controls, induction positive controls (1mM phenobarbital), cytotoxicity positive controls ([…] aflatoxin B1), vehicle controls (0.5% DMSO), and total lysis controls (0.5% DMSO). Cell morphology images were taken using an Essen IncuCyte FLR automated microscope, with six 96-well plates imaged in about 24 minutes. Images were captured and exported and JPEG files. Spent culture media was transfered to black-well plates for the LDH assay, and remaining media was sorted at -80 C for later use. Cells were treated with RLT buffer and frozen until shipped for gene expression analysis. Total RNA was isolated from the cell suspension in 75 uL of Buffer RLT (Qiagen, Germantown, MD 20874) by Quintiles/Expression Analysis (Durham, NC) using a custom isolation procedure. Total RNA from each plate well was transferred to a preamplification plate. Fluidigm's 96.96 Dynamic ArrayTM (Fluidigm, Amsterdam, the Netherlands) technology was used for gene expression analyses by quantitative reverse transcription polymerase chain reaction (qRT-PCR, performed by Quintiles/Expression Analysis, Durham, NC)89. Standard TaqManTM Assays (Applied Biosystems/ThermoFisher Scientific, Foster City, CA) were used to assess the expression of 93 genes selected based on their selectivity and sensitivity to important hepatic receptors known to be modulated by environmental chemicals; importance in human hepatocyte functionality; and hepatotoxicity. […]

Structure (SMILES)	AC50	outcome
O=C(CCCN1CCC(O)(c2ccc(Cl)cc2)CC1)c1ccc(F)cc1	64 µM (active)	–
N=C(N)c1ccc(OCCCCCOc2ccc(C(=N)N)cc2)cc1	3.87 µM (active)	–
O=C1NS(=O)(=O)c2ccccc21	–	inactive
Cc1[nH]nc2c1N=C(c1ccccc1Cl)c1cc([N+](=O)[O-])ccc1N2	8.32 µM (active)	–
CCC(C)c1ccccc1O (stereo unspecified)	–	inactive
CCCCC=O	–	inactive
CC(=O)Nc1ccc(O)cc1	–	inactive
CCCCCCCCCCCCCCC	–	inactive
CCCCC(CC)C(=O)O (stereo unspecified)	–	inactive
CN(Cc1cnc2nc(N)nc(N)c2n1)c1ccc(C(=O)N[C@@H](CCC(=O)O)C(=O)O)cc1	–	inactive
OCC(CO)(CBr)CBr	–	inactive
